# The entries come from a sample that favours hits as a whole.
# NS1 function inh = qHTS Assay for Inhibitors of Influenza NS1 Protein Function; Potency, µM (series often up to 46.1 µM); 0.4% of 270,000 active; AID 2326, 2010; calls by dose curve; further: actives are rising curves; nearly all actives have a fitted effect of over 50% in size
#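 Growth recovery, yeast-based: influenza A NS1 expressed in S. cerevisiae causes slow growth, and suppressors are detected by OD600. The parent strain without NS1 is used as positive control.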
# Cruzain Triton = qHTS Assay for Promiscuous and Specific Inhibitors of Cruzain (with detergent) | Cruzipain (Trypanosoma cruzi), P25779 | purified cruzain, Z-FR-AMC fluorescence, 0.01% Triton | Potency, µM, most hits filed as inhibitors | 0.43% of 200,000 active | AID 1478, 2009; further: nearly all actives have a fitted effect of over 40% in size
# Target sequence (P25779 123-467 limits assumed): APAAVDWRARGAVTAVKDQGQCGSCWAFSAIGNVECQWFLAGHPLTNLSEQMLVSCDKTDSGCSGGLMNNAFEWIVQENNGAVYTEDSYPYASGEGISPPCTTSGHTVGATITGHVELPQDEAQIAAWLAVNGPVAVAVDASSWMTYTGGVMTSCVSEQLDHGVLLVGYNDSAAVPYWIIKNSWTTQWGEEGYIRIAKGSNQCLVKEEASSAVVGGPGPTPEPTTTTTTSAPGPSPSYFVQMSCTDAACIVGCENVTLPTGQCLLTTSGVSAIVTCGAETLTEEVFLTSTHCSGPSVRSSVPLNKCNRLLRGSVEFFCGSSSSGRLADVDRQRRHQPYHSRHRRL
#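 Steps: dispense cruzain (1.5 nM final) in acetate buffer pH 5.5 with DTT and 0.01% Triton X-100; pin-transfer compounds; incubate 15 min RT; add Z-FR-AMC (2 uM final); read fluorescence every 30 s, using the 60 s intensity change.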
# Cruzain inh noDet = qHTS Assay for Promiscuous and Specific Inhibitors of Cruzain (without detergent). Cruzipain (Trypanosoma cruzi), P25779. purified cruzain, Z-FR-AMC fluorescence, no detergent. Potency, µM, hits mostly inhibitors. 2.3% of 200,000 active; further: nearly all actives have a fitted effect of over 40% in size
#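 Detergent-free condition (0.00005% Triton X-100) in acetate buffer pH 5.5 with DTT. 1.5 nM enzyme and compound were pre-mixed 15 min, then 2 uM Z-FR-AMC substrate added; reaction progress from fluorescence change between first and third reads (60 s).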
# Numbers stand for hits; i = inactive; ? = inconclusive; nt = no result given; ! = not active in a repeat. Unless noted, the call rests on the fitted dose curve; in most records, active means well fitted curve in the direction sought with a large enough effect; inconclusive means small, poorly fitted or top-dose-only effect, or another doubt; inactive means no such curve, though single readings can be large; an effect the other way counts as inactive or inconclusive.
SMILES,NS1 function inh,Cruzain Triton,Cruzain inh noDet
Cc1ccc(C)c(NC(=S)NC(NC(=O)Cc2cccc3ccccc23)C(Cl)(Cl)Cl)c1 (stereo not drawn),i,i,7.9µM
COc1ccccc1C(=O)Nc1ccccc1C(=O)OCc1cc(=O)n2c(C)csc2n1,nt,i,i
O=C(c1ccc(S(=O)(=O)N2CCCC2)cc1)N1CCN(c2cccc(Cl)c2)CC1,i,nt,nt
O=C(Nc1ccccc1N1CCN(c2ccc(F)cc2)CC1)C12CC3CC(CC(C3)C1)C2,i,i,25µM
CSc1ccc(/C=C/c2nc3ccccc3n2S(=O)(=O)c2cccc(Cl)c2)cc1,nt,i,i
O=C(Nc1ccc(-c2nc3ccccc3s2)c(O)c1)c1ccc(Br)cc1,nt,i,i
CC1CCN(S(=O)(=O)c2ccc3c(c2)oc(=O)n3CC(=O)N2CCCCC2)CC1,nt,i,i
CCC(=O)N1N=C(c2cccs2)CC1c1ccc(OC)cc1 (stereo not drawn),i,nt,nt
CC(C)(C)c1ccc(/C=C/C(=O)c2ccc(NC3=NCCCS3)cc2)cc1,i,i,32µM
COc1cc(/C=N/N(c2ccccc2)c2ccccc2)ccc1O,i,nt,nt
CCc1ccccc1NC(=O)Cn1nnc(C(=O)NCc2cccs2)c1N,nt,i,20µM
Cc1ccccc1NC(=O)c1cc(C(=O)c2cc(Cl)ccc2O)cn(-c2ccccc2C)c1=O,i,i,7.94µM
O=C(Nc1ccc(-c2nc3ccccc3s2)c(OC(=O)c2ccccc2)c1)c1ccccc1,i,i,25.1µM
COc1ccc(NC(=O)Cc2noc3ccc(C)cc23)cc1Cl,nt,?,25µM
Cc1noc(C)c1CCC(=O)N1CCCC(N2CCN(c3ccc(F)cc3)CC2)C1 (stereo not drawn),i,nt,nt
COc1cc(NC(=O)Cn2c(=O)n(CC(=O)NCCc3ccc(OC)c(OC)c3)c(=O)c3sccc32)cc(OC)c1,nt,i,i
CN(C)S(=O)(=O)N(CC(=O)NCCSCc1c(F)cccc1Cl)c1ccccc1,nt,i,i
COc1ccc(CCNc2oc(/C=C/c3cc(OC)c(OC)c(OC)c3)nc2C#N)cc1OC,nt,i,i
CS(=O)(=O)N1CCC2(CCCN(c3cccc(-c4ccccc4)c3)C2)CC1,nt,i,?
CCCC(=O)c1cc(O)c(O)cc1O,nt,i,i
Cc1ccc2c(c1)CC(C)N2S(=O)(=O)c1nnc(NC(=O)c2ccccc2F)s1 (stereo not drawn),nt,i,i
COc1ccc2c(c1)O[C@H](c1ccc3c(c1)OCO3)[C@@H](OC(=O)Nc1ccc(OC(F)F)cc1)C2=O,nt,i,i
O=C(NC(=S)Nc1cc(C(F)(F)F)ccc1N1CCOCC1)c1sc2ccccc2c1Cl,i,i,20µM
COc1ccccc1NC(=O)c1sc2ncn(Cc3ccc(C)cc3)c(=O)c2c1C,i,i,i
CCCCn1cnc2cc(NC(=O)c3cc(OC)c(OC)c(OC)c3)ccc21,nt,i,i
SMILES,NS1 function inh,Cruzain Triton,Cruzain inh noDet
COc1cc(/C=C2\SC(=S)N(Nc3ccccc3)C2=O)ccc1O,i,i,i
COc1ccc(NC(=O)c2ccc3c(c2)c(C)c(C)n3Cc2ccc(F)cc2)cc1,nt,i,?
CC(=O)c1ccc(N2CCN(S(=O)(=O)c3ccc4[nH]c5c(c4c3)CCCCC5)CC2)cc1,nt,i,10µM
COc1cc(NC(=O)c2cc(-c3ccco3)on2)c(OC)cc1Cl,i,i,10µM
CCc1cc2cc3c(cc2nc1SCC(=O)Nc1nccs1)OCO3,i,i,20µM
O=C(NC(=S)Nc1nc2c(s1)CSc1ccccc1-2)c1ccccc1,i,i,7.9µM
COc1ccc(S(=O)(=O)N(CC(=O)N(C)Cc2ccccc2)c2ccc(Cl)cc2)cc1,nt,i,i
O=C(CSc1nc2ccccc2o1)Nc1nc(-c2ccccc2)c(-c2ccccc2)s1,i,i,13µM
Cc1ccc(NC(=O)Cn2cc(S(=O)(=O)N3CCCC3)c(S(=O)(=O)N3CCCC3)c2)c(C)c1,nt,i,i
CCOc1cccc(C(=O)Nc2ccc(N3CCN(S(C)(=O)=O)CC3)cc2)c1,i,i,i
O=C(Nc1ccccc1)c1ccc(-c2ccc(Br)cc2)o1,i,i,i
COC(=O)c1c(NC(=O)CN2CCC(C(N)=O)CC2)c2c(C)cccc2n1C,?,i,i
N=C(N)SCc1nc2ccccc2c(=O)n1-c1ccccc1,i,i,25µM!
COc1ccc(Br)cc1CNC(=O)CCCn1c(=O)c2cccn2c2ccccc21,nt,i,i
COc1ccccc1C(=O)Nc1nnc2n1CCS2,nt,i,i
O=[N+]([O-])c1cccc(-c2ccc(C(=S)N3CCN(c4ccc(F)cc4)CC3)o2)c1,i,i,25µM
C/C(CC(=O)Nc1ccc(C)c(Cl)c1)=N\NC(=O)Cc1ccccc1,i,i,i

# Assay outcomes deposited in PubChem by National Center for Advancing Translational Sciences (NCATS).
